Data from ChEMBL document CHEMBL1157539, “Thousands of chemical starting points for antimalarial lead identification” (Nature, 2010).

Test system: HepG2
Assay: GSK_TCMDC: Percent inhibition of human HepG2 cell line. Test compounds present at 10uM.
Assay type: functional

In order of falling Inhibition:
1. CN1CCCC(CN2CCN(Cc3cccc(-c4ccc(-c5nc6cc(F)ccc6[nH]5)cc4)c3)CC2)C1.O=C(O)C(F)(F)F (stereo not given)  78%
2. CN(C)CCCNCc1ccc(-c2ccc(CNCCc3ccccc3)cc2)cc1.O=C(O)C(F)(F)F  61%
3. CN1CCN(Cc2cc3cc(NC(=O)/C=C/c4cccc(Cl)c4)ccc3s2)CC1.Cl  54%
4. CC(C)N1CCN(CCCCNc2c3ccccc3nc3ccccc23)CC1.Cl  38%
5. Cc1ccccc1Nc1cc(Nc2ccccc2C)c2ccccc2n1  28%
6. O=C(Nc1cccc(CN2CCCN(Cc3ncc[nH]3)CC2)c1)c1ccc2ccccc2c1.O=C(O)C(F)(F)F  13%
7. COc1ccc2nccc([C@@H](O)CN3CCC(NC(=O)C(c4cc5ccccc5o4)N4CCC(Cc5ccccc5)CC4)CC3)c2c1 (stereo not given in full)  11%
8. O=C(Nc1ccc(Cl)cc1C(=O)Nc1cccc(F)c1)c1ccc([N+](=O)[O-])cc1  10%
9. CN1CCN(Cc2nc(-c3ccc4c(Nc5ccc(F)c(O)c5)ccnc4c3)cs2)CC1  0%
10. COc1cc(NC(=O)Nc2ccc(Br)cc2C(=O)Nc2ccc(Br)cc2)cc(OC)c1OC  0%
